# Assay results reported in PubChem BioAssay (NCI).
# About 79,000 compounds went through this panel and 15% of them were active in at least one assay; those are over-represented in the sample as a whole. Unmarked numbers belong to inactive results. Active and inactive are the calls of the source. Cut-off read from the data, not from the text of the source: active = growth inhibition above about 70%; inactive = the rest.
# Assay: NCI Yeast Anticancer Drug Screen. Data for the rad18 strain (AID 177)
# Settings: S. cerevisiae rad18 mutant growth inhibition; at 11.0 µM; hits give high values
# Procedure, shortened: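 A genetically defined yeast mutant impaired in DNA damage repair was treated with test compounds, then its growth was measured against cultures receiving vehicle alone.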
row,Compound,growth inhibition
1,S=C(S)NN1CCOCC1,67%
2,COc1cc2c3c(cccc3c1)C(=O)N(CCN(C)C)C2=O,-23%
3,COC(=O)C1=C(C)NC(C)=C(C(=O)OCCCN2CCC(c3ccccc3)(c3ccccc3)CC2)C1c1cccc([N+](=O)[O-])c1 (configuration not stated),94% (active)
4,c1ccc2c(c1)Oc1cccc3cccc-2c13,25%
5,Cc1ccc(CCC2=CCCc3c2ccc2ccccc32)cc1,-2%
6,CNC(=O)OCc1c(COC(=O)NC)c(-c2ccc(Cl)c(Cl)c2)n2c1CCC2,-32%
7,Clc1ccccc1C1OC1c1ccccc1Cl (configuration not stated),-64%
8,O=[N+]([O-])c1cc(CCl)ccc1CCl,94% (active)
9,S=c1[nH]nc(Nc2ccc(Cl)cc2)s1,-4%
10,Cn1ccnc1Oc1ccc(Cl)cc1,6%
11,BrCc1cccc2ccc3cccc(CBr)c3c12,-1%
12,O=C1c2ccccc2-c2nc3ccccc3nc21,-28%
13,CCCCCCCCCCCCCCCCCCNC,7%
14,Oc1ccc(NCn2c(=S)sc3ccccc32)cc1,-11%
15,O=C1C2CC[C@@H]3C(=O)C(Cl)(Cl)[C@@H]3CCC2C1(Cl)Cl (some centres not stated),94% (active)
16,CC[n+]1ccc2c(C)c3[nH]c4ccc(O)cc4c3c(C)c2c1,23%
17,Cc1ccc(-n2cc(-c3ccc(Cl)cc3)c(C#N)c2N)cc1,4%
18,CC(=O)[O][Bi]([c]1ccccc1)[c]1ccccc1,72% (active)

row,Compound,growth inhibition
1,CC1=C(SCCO)C(=O)c2ccccc2C1=O,-3%
2,C/C(=N\O)C1CC2C=C(C#N)C1N(Cc1ccccc1)C2 (configuration not stated),40%
3,CC(Br)C(=O)c1ccc2cc(Br)c3ccccc3c2c1 (configuration not stated),17%
4,Nc1nc(-c2cccnc2)cc(-c2cc(-c3cccnc3)nc(N)n2)n1,-9%
5,CCC(C)COC(=O)c1ccc(N=Cc2ccc(C=Nc3ccc(C(=O)OCC(C)CC)cc3)cc2)cc1 (configuration not stated),3%
6,Oc1cccc2c(Cl)ccnc12,97% (active)
7,O=C(O)c1cccc(-c2c3ccc(=O)cc-3oc3cc(O)ccc23)c1,41%
8,CN(CCc1ccccn1)c1ccc2c(c1)Cc1ccccc1-2,95% (active)
9,Cc1cc(S(=O)(=O)/N=C(/NN)NNc2cccc(C(F)(F)F)n2)c(S)cc1Cl,-6%
10,O=C1C2C(C(=O)N1c1ccc(OCc3ccccc3)cc1)C1c3ccccc3C2C2CCCCN21 (configuration not stated),8%
11,Nc1ccccc1CC(O)C(=O)O (configuration not stated),10%
12,O=C(O)C1CCCCC1c1c2ccc(=O)c(O)c-2oc2c(O)c(O)ccc12 (configuration not stated),2%
13,Cc1ccc2ccc(O)cc2c1,-22%
14,O=C1C(=O)c2ccccc2C=C1[N+](=O)[O-],89% (active)
15,COC(=O)c1ccc(NCC2=CC(=O)C=CC2=O)cc1O,85% (active)
16,C(CCSC1=NCCN1)CSC1=NCCN1 (tested in a mixture with another compound),91% (active)
17,N#Cc1c(N)[nH]c2ccc(Sc3ccccc3)cc12,87% (active)
18,CC[C@@]1(O)C(=O)OCc2c1cc1n(c2=O)Cc2cc3c(N)cccc3nc2-1,-13%

# Same assay, conditions: S. cerevisiae rad18 mutant growth inhibition; at 33.0 µM; hits give high values
row,Compound,growth inhibition
1,S=C(S)NN1CCOCC1,50%
2,COc1cc2c3c(cccc3c1)C(=O)N(CCN(C)C)C2=O,-15%
3,COC(=O)C1=C(C)NC(C)=C(C(=O)OCCCN2CCC(c3ccccc3)(c3ccccc3)CC2)C1c1cccc([N+](=O)[O-])c1 (configuration not stated),97% (active)
4,c1ccc2c(c1)Oc1cccc3cccc-2c13,56%
5,Cc1ccc(CCC2=CCCc3c2ccc2ccccc32)cc1,-2%
6,CNC(=O)OCc1c(COC(=O)NC)c(-c2ccc(Cl)c(Cl)c2)n2c1CCC2,94% (active)
7,Clc1ccccc1C1OC1c1ccccc1Cl (configuration not stated),-48%
8,O=[N+]([O-])c1cc(CCl)ccc1CCl,98% (active)
9,S=c1[nH]nc(Nc2ccc(Cl)cc2)s1,38%
10,Cn1ccnc1Oc1ccc(Cl)cc1,55%
11,BrCc1cccc2ccc3cccc(CBr)c3c12,0%
12,O=C1c2ccccc2-c2nc3ccccc3nc21,12%
13,CCCCCCCCCCCCCCCCCCNC,18%
14,Oc1ccc(NCn2c(=S)sc3ccccc32)cc1,48%
15,O=C1C2CC[C@@H]3C(=O)C(Cl)(Cl)[C@@H]3CCC2C1(Cl)Cl (some centres not stated),95% (active)
16,CC[n+]1ccc2c(C)c3[nH]c4ccc(O)cc4c3c(C)c2c1,-6%
17,Cc1ccc(-n2cc(-c3ccc(Cl)cc3)c(C#N)c2N)cc1,6%
18,CC(=O)[O][Bi]([c]1ccccc1)[c]1ccccc1,91% (active)

row,Compound,growth inhibition
1,CC1=C(SCCO)C(=O)c2ccccc2C1=O,33%
2,C/C(=N\O)C1CC2C=C(C#N)C1N(Cc1ccccc1)C2 (configuration not stated),77% (active)
3,CC(Br)C(=O)c1ccc2cc(Br)c3ccccc3c2c1 (configuration not stated),18%
4,Nc1nc(-c2cccnc2)cc(-c2cc(-c3cccnc3)nc(N)n2)n1,-18%
5,CCC(C)COC(=O)c1ccc(N=Cc2ccc(C=Nc3ccc(C(=O)OCC(C)CC)cc3)cc2)cc1 (configuration not stated),13%
6,Oc1cccc2c(Cl)ccnc12,92% (active)
7,O=C(O)c1cccc(-c2c3ccc(=O)cc-3oc3cc(O)ccc23)c1,71% (active)
8,CN(CCc1ccccn1)c1ccc2c(c1)Cc1ccccc1-2,94% (active)
9,Cc1cc(S(=O)(=O)/N=C(/NN)NNc2cccc(C(F)(F)F)n2)c(S)cc1Cl,-3%
10,O=C1C2C(C(=O)N1c1ccc(OCc3ccccc3)cc1)C1c3ccccc3C2C2CCCCN21 (configuration not stated),24%
11,Nc1ccccc1CC(O)C(=O)O (configuration not stated),60%
12,O=C(O)C1CCCCC1c1c2ccc(=O)c(O)c-2oc2c(O)c(O)ccc12 (configuration not stated),20%
13,Cc1ccc2ccc(O)cc2c1,-23%
14,O=C1C(=O)c2ccccc2C=C1[N+](=O)[O-],94% (active)
15,COC(=O)c1ccc(NCC2=CC(=O)C=CC2=O)cc1O,97% (active)
16,C(CCSC1=NCCN1)CSC1=NCCN1 (tested in a mixture with another compound),99% (active)
17,N#Cc1c(N)[nH]c2ccc(Sc3ccccc3)cc12,95% (active)
18,CC[C@@]1(O)C(=O)OCc2c1cc1n(c2=O)Cc2cc3c(N)cccc3nc2-1,-15%
